Inconclusive results are not listed. Where a call stands in place of a potency, no number is given. The source made the active and inactive calls. Calls come from the whole dose curve; as a rule, active = well fitted cell-killing curve with a large enough effect in the repeat runs; inconclusive = weak or mixed curves, or effect the other way; inactive = flat fitted curve, though single readings scatter.
Experiment: qHTS assay to identify small molecule antagonists of the retinoid acid receptor (RAR) signaling pathway - cell viability counter screen (AID 1159551); note: nearly all actives have a fitted effect of over 35% in size
Details: C3RL4 cells viability, ATP luminescence (CellTiter-Glo), 6 h; series mostly up to 92.4 µM
Method in brief: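 Retinol-stimulated (1 uM final) C3RL4 cells, compound 6 h, 37 C; readout CellTiter-Glo luminescence (ATP) after 30 min RT incubation.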

Row | SMILES | Potency
1 | CCOC(=N)CC(=O)OCC | inactive
2 | CCOC(=O)C(C)Oc1ccc(Oc2nc3ccc(Cl)cc3o2)cc1 (stereo not given) | inactive
3 | Nc1ccc(Cl)cc1[N+](=O)[O-] | inactive
4 | CC(C)(CCl)c1ccccc1 | inactive
5 | N#C/C(=C1\SCC(c2ccccc2Cl)S1)n1ccnc1 (stereo not given) | inactive
6 | CCCOc1ccc(S(=O)(=O)N2CCN(CC)CC2)cc1-c1nc2c(CC)n(Cc3ccccn3)nc2c(=O)[nH]1 | inactive
7 | CCCCN(CCCC)C(=S)SSC(=S)N(CCCC)CCCC | inactive
8 | Nc1ccc(S(=O)(=O)O)cc1 | inactive
9 | CC(C)c1nnc2ccc(-c3ocnc3-c3cc(F)ccc3F)cn12 | inactive
10 | Cc1nccn1-c1ccc(Sc2cccc(C3(C(N)=O)CCOCC3)c2)cc1 | inactive
11 | Cc1cc(O)c2c(O)c3c(O)cccc3cc2c1 | inactive
12 | CC(=O)Oc1ccc2c(c1)CC[C@@H]1[C@@H]2CC[C@]2(C)[C@@H](O)CC[C@@H]12 | inactive
13 | CO/N=C1\CN(c2nc3c(cc2F)c(=O)c(C(=O)O)cn3C2CC2)CC1CN (stereo not given) | inactive
14 | N#C/C(=C1/SC[C@@H](c2ccc(Cl)cc2Cl)S1)n1ccnc1 | inactive
15 | C=CC(=O)NCOCC(C)C | inactive
16 | O=C(O)Cc1ccc(-c2ccccc2)cc1 | inactive
17 | NCC1CCCC(CN)C1 (stereo not given) | inactive
18 | C=C(C)C(=O)OCCOC(=O)CC(C)=O | inactive
19 | O=C(c1ccc(O)cc1)c1ccc(Cl)cc1 | inactive
20 | O=C(O)c1ccccc1NCCc1ccccc1 | inactive

Row | SMILES | Potency
21 | COCCOC(=O)C1=C(C)NC(C)=C(C(=O)OC/C=C/c2ccccc2)C1c1cccc([N+](=O)[O-])c1 (stereo not given) | inactive
22 | CCCCC(CC)C(=O)OCCOCCOCCOCCOC(=O)C(CC)CCCC (stereo not given) | inactive
23 | CCOC(=O)c1ccccc1OC | inactive
24 | CCCCCCCCCCOS(=O)(=O)O | inactive
25 | C1COCO1 | inactive
26 | Cc1ccc(/C=N/n2c(-c3ccccc3)csc2=S)cc1 | inactive
27 | Cc1ccc(Nc2nccc(N(C)c3ccc4c(C)n(C)nc4c3)n2)cc1S(N)(=O)=O | inactive
28 | CC(C)=CC=O | inactive
29 | CCOC(=O)[C@@H](C)Oc1ccc(Oc2nc3ccc(Cl)cc3o2)cc1 | inactive
30 | CCCCCCCCCCCC[N+](C)(C)CCCS(=O)(=O)[O-] | inactive
31 | CO[C@@]12[C@H](COC(N)=O)C3=C(C(=O)C(C)=C(N)C3=O)N1C[C@@H]1N[C@@H]12 | inactive
32 | ON(Cc1ccccc1)Cc1ccccc1 | inactive
33 | O=C(NCCCN1CCOCC1)c1ccc(Cl)cc1 | inactive
34 | CC(C)CCCCCOC(=O)CCCCC(=O)OCCCCCC(C)C | inactive
35 | CNC(=O)N(c1ccccc1)c1ccccc1 | inactive
36 | O=C(OCCOCCO)c1ccccc1Nc1cccc(C(F)(F)F)c1 | inactive
37 | CCC(Cc1ccccc1)(C(=O)c1ccc(N2CCOCC2)cc1)N(C)C (stereo not given) | inactive
38 | CCCCCCOC(=O)C(C)C | inactive
39 | CC(=O)OCC(=O)[C@H]1CC[C@H]2[C@@H]3CCC4=CC(=O)CC[C@]4(C)[C@H]3CC[C@]12C | inactive
40 | NC(=O)N(O)[C@@H]1C=C[C@H](Oc2cccc(Oc3ccc(F)cc3)c2)C1 | inactive

From PubChem BioAssay (Tox21)
